Measured values reported in ChEMBL document CHEMBL3988442, “University of Dundee, Small-Polar-MMV Screening Library” (2021).
Screen size: about 48,000 compounds; about 13,000 (27%) showed an effect of 50% or more. This is one part of the list.

system: Wolbachia pipientis; experiment: Anti-Wolbachia Cell-Based Screen; format: functional; parameters: scale not given: in the data most compounds retested in dose-response had high values; settings: 5 µM

**Q.** With CCc1nc(C2CCCN2CCCS(=O)(=O)c2ccccc2)no1 (stereo unspecified) as the compound, how does the “Percent Effect” value read?
**A.** Its value is 0.9329%.

**Q.** CCc1nc(CN2CCCN(C(=O)c3cn[nH]c3C)CC2)cs1 was tested. Which “Percent Effect” value did it give?
**A.** Its value is 4.84%.

**Q.** How did the “Percent Effect” value turn out when COc1ccc(CN2C[C@H](N3CCCC3=O)[C@@H]3OCCC[C@@H]32)cc1.O=C(O)C(F)(F)F was run?
**A.** Its value is 8.325%.

**Q.** For Cc1c(Cl)ccc2ccc(NC(CO)CO)nc12, which “Percent Effect” value is on record?
**A.** Its value is -19.83%.

**Q.** Which “Percent Effect” value does the source give for CN(C)c1cccc(C(=O)N2CCCc3cc(OC(F)(F)F)ccc32)c1 here?
**A.** Its value is 5.74%.

**Q.** With Cc1cc(C)nc(Nc2cccc(C3CCCN(C)C3)n2)n1.O=CO (stereo unspecified) as the compound, how does the “Percent Effect” value read?
**A.** The value was -4.261%.

**Q.** COc1ccc(C(=O)NC2CC2)c(OC2CCN(CCCSC)CC2)c1 was tested. Which “Percent Effect” value did it give?
**A.** The value was -3.444%.

**Q.** Cc1cc(F)ccc1OC1(C(=O)O)CCN(Cc2cccnc2N)CC1 was tested. Which “Percent Effect” value did it give?
**A.** The value was -8.297%.

**Q.** CCc1cc(N(C)Cc2noc(CC(C)C)n2)ncn1 was tested. Which “Percent Effect” value did it give?
**A.** Its value is 121.1%.

**Q.** O=C1NCCCC12CCN(c1nc3c(c(C(F)(F)F)n1)CCCC3)C2 (stereo unspecified) was tested. Which “Percent Effect” value did it give?
**A.** Its value is -1.844%.

**Q.** For CC(C)CN1CCC(C(=O)NCCNC(=O)c2ccccc2)CC1, which “Percent Effect” value is on record?
**A.** The value was 10.43%.

**Q.** With COCCN1CC(C(=O)NCc2cccnc2-n2cccn2)CC1=O (stereo unspecified) as the compound, how does the “Percent Effect” value read?
**A.** The value was 120.6%.

**Q.** For CCCn1[nH]cc/c1=N\C(=O)CN1CCCC1c1c(C)nn(C)c1C (stereo unspecified), which “Percent Effect” value is on record?
**A.** The value was -11.65%.

**Q.** CC(=O)N1N=C(c2ccccc2)OC1C(=O)N(C)Cc1ccccc1 (stereo unspecified) was tested. Which “Percent Effect” value did it give?
**A.** The value was 105.2%.

**Q.** COCC(=O)N1CC[C@@H]2CN(Cc3cccc(Cl)c3)S(=O)(=O)[C@@H]2CC1 was tested. Which “Percent Effect” value did it give?
**A.** The value was -12.94%.

**Q.** With CCN1CCN(C2CCN(Cc3cc(C)on3)CC2)C1=O as the compound, how does the “Percent Effect” value read?
**A.** The value was -12.89%.

**Q.** How did the “Percent Effect” value turn out when NC(=O)NC(=O)CCSCc1coc(-c2cccc(Cl)c2)n1 was run?
**A.** The value was 85.07%.

**Q.** CN(C)[C@@H]1CCN(c2ncccn2)[C@H]1Cc1cccnc1.O=C(O)C(F)(F)F.O=C(O)C(F)(F)F was tested. Which “Percent Effect” value did it give?
**A.** Its value is 5.907%.

**Q.** With O=C(O)C(c1ccc2[nH]ccc2c1)N1CCN(c2cnccn2)CC1 (stereo unspecified) as the compound, how does the “Percent Effect” value read?
**A.** The value was -11.7%.

**Q.** Cn1cccc1C(=O)N1CCN(Cc2cccnc2)c2ncccc2C1.O=C(O)C(F)(F)F.O=C(O)C(F)(F)F was tested. Which “Percent Effect” value did it give?
**A.** The value was 51.12%.

**Q.** CCC(=O)N1CCCCC1c1nc(O)c2c(n1)CN(C(C)=O)CC2 (stereo unspecified) was tested. Which “Percent Effect” value did it give?
**A.** The value was 111%.

**Q.** How did the “Percent Effect” value turn out when O=C(CC1CCN(c2cccnn2)CC1)NCCO was run?
**A.** The value was 94.51%.

**Q.** How did the “Percent Effect” value turn out when Cc1ccccc1CN(C)C(=O)Cn1nc(-c2ccc(F)cc2)oc1=O was run?
**A.** Its value is -30.13%.

**Q.** For Cc1cccc(NC2CCN(C(=O)Nc3cc(F)cc(F)c3)CC2)n1, which “Percent Effect” value is on record?
**A.** Its value is -9.024%.

**Q.** For CCNC(=O)NC[C@H]1COCc2nc3cc(C)ccc3n21, which “Percent Effect” value is on record?
**A.** The value was -20.29%.

**Q.** For CSc1nccc(NCc2cc3n(n2)CCCN(S(C)(=O)=O)C3)n1, which “Percent Effect” value is on record?
**A.** The value was 18.18%.

**Q.** Which “Percent Effect” value does the source give for CCN(CC)C1(Cc2cc(CC(C)C)on2)COC1 here?
**A.** Its value is -8.16%.

**Q.** For CC(C)(C)c1nc(CN2CCC(c3nc4cc(Cl)ccc4o3)CC2)no1, which “Percent Effect” value is on record?
**A.** Its value is -20.96%.

**Q.** With O=C(NCc1cccc(N2CC=CC2)c1)NC1CC1 as the compound, how does the “Percent Effect” value read?
**A.** The value was 1.832%.

**Q.** For Cc1cnn(CC2CN(CCCc3nc4ccccc4o3)CCO2)c1 (stereo unspecified), which “Percent Effect” value is on record?
**A.** The value was 130.7%.

**Q.** CC1CCN(C(=O)c2cccc3ncccc23)CC1 was tested. Which “Percent Effect” value did it give?
**A.** Its value is -1.834%.
